# About 13,000 (27%) of roughly 48,000 compounds showed an effect of 50% or more. Some of the results follow.
# System: Wolbachia pipientis
# Experiment: Anti-Wolbachia Cell-Based Screen
# Assay type: functional
# Set-up: scale not given: in the data most compounds retested in dose-response had high values
# Conditions: 5 µM
row,SMILES,Percent Effect
1,Cc1cccnc1CNCC1(O)CCCN(CC2CCCCC2)C1=O (centres undefined),-7.545%
2,CN(Cc1nccn1C)c1ccc(-c2nccn2C)nn1,-5.677%
3,CCN(C(=O)c1ccc2nnc(C3CCN(CCOC)C3)n2c1)C(C)C.O=C(O)C(F)(F)F (centres undefined),2.172%
4,Cc1cc(F)ccc1C(=O)N1C[C@@H]2COC[C@]2(CN(C)C)C1.O=C(O)C(F)(F)F,-5.19%
5,Cc1cncc(C2CCN(Cc3ccsc3)CC2)n1,117.4%
6,Cc1cccc(C2CCCN2S(=O)(=O)N(C)C)n1 (centres undefined),98.12%
7,CCc1n[nH]c(C2CN(Cc3csc(COC)n3)CCO2)n1 (centres undefined),0.7556%
8,Cc1ncsc1CN1CCn2c(COc3cccnc3)cnc2C1C.O=C(O)C(F)(F)F.O=C(O)C(F)(F)F (centres undefined),-6.197%
9,O=C(CSc1nncs1)N1CCN(Cc2ccc(Cl)s2)CC1,-21%
10,CNC(=O)CN1C(=O)CCC12CCCN(CCc1ccccc1)C2 (centres undefined),-21.16%
11,N#Cc1ccccc1OCCN1CCC(C(=O)N2CCOCC2)CC1,-3.937%
12,COc1cccc2c1OCC(NCc1cnn(-c3ccccc3)c1)C2 (centres undefined),-6.454%
13,O=C(NC1CC1)[C@H]1[C@@H]2CN(Cc3ccc(-c4ccn[nH]4)s3)C[C@@H]21,-3.84%
14,CNS(=O)(=O)c1ccc(CNC(=O)c2c(C)oc(C)c2C)cc1,84.51%
15,O=C(O)C(F)(F)F.O=S(=O)(c1cccs1)N1CC[C@H]2[C@H]1CCN2CC1CC1,-12.79%
16,Cc1cc(N)nc(SC2CCN(c3ccccc3F)C2=O)n1 (centres undefined),10.35%
17,COc1coc(CN2CCCC(CCc3c(F)cccc3F)C2)cc1=O (centres undefined),17.04%
18,COCc1nc(N2CC[C@H](N(C)C)C2)c2cnn(C)c2n1,102.3%
19,O=C(O)C(F)(F)F.O=C1NC2(CCN(CCO)CC2)CC1c1ccccc1 (centres undefined),-11.42%
20,CCc1ncc2c(n1)CN(CC(=O)N1CCc3sccc3C1)CC2,0.7848%
21,O=C(NCCNc1ncccn1)NCc1cccc(OC(F)F)c1,-1.067%
22,CC(C)CN1CCn2c(nc3cc(C(=O)NC(C)C)ccc32)C1,121.2%
23,COCCN(CC1CCCN(C2Cc3ccccc3C2)C1)C(=O)COC (centres undefined),-1.224%
24,Cn1ncc2c(N3CCN(CCO)CC3)nc(C3CCCC3)nc21,1.132%
25,Cc1ccc(-c2noc(CN3CCC(c4ccn[nH]4)CC3)n2)cc1,-38.16%

row,SMILES,Percent Effect
1,CCC(=O)N1CSCC1C(=O)Nc1ccccc1-c1cccs1 (centres undefined),-5.499%
2,CCc1nc(CC(=O)N2CCn3c(nnc3C(F)(F)F)C2)cs1,-0.3988%
3,NS(=O)(=O)N1CCC(C(=O)Nc2cccc(OC(F)F)c2)CC1,23.74%
4,Cc1cc(C(=O)NCc2ccc(-c3n[nH]cc3C(=O)N(C)C)cc2)on1,136.2%
5,FC(F)(F)c1cccc(N2CCC(NCc3cccnc3)CC2)c1,10.28%
6,CCOC(C)c1nc(CN2CCC(NC(C)C)CC2)cs1 (centres undefined),9.562%
7,CCN1CC(=O)c2sc(NC(C)C)nc2C1,96.98%
8,CC(C)c1nnc2ccc(N3CCC(C(N)=O)CC3)nn12,13.6%
9,CCc1nnc(N[C@H](C)c2cccc(OC)c2)o1,-47.91%
10,CCN1CCN(Cc2nc(CCc3ccccc3)n[nH]2)CC1,14.2%
11,CC(C)c1ccc(O)c(C(=O)NCc2nncn2C)c1,-11.21%
12,CC(C)NC(=O)CN(C)C1CCN(c2cnc3ccccc3n2)CC1,-13.33%
13,CCc1cccc(CC)c1NC(=O)c1ccccc1N(C)S(C)(=O)=O,109.8%
14,Cc1ccc(N2C[C@@H]3CN(C(=O)NC4CCCC4)C[C@]3(C(=O)O)C2)nn1,-11.61%
15,COc1ccccc1-c1cc(C(=O)N(C)C)c2cnn(C)c2n1,108%
16,O=C(NCCC1CCCCO1)c1cc(COc2cncc(Cl)c2)on1 (centres undefined),-5.256%
17,Cc1nnc(C(C)N(C)Cc2c(C)nn(-c3ccccc3)c2C)o1 (centres undefined),2.363%
18,Cc1nc(CN(Cc2cccnc2)Cc2ccsc2)c[nH]1,-3.654%
19,O=C(c1cc(-c2cccs2)on1)N1CCCCC1Cn1cccn1 (centres undefined),91.35%
20,CC(=O)c1cccc(NC(=O)Cn2cnc(-c3ccccc3)cc2=O)c1,-1.653%
21,c1c[nH]c(CN2CCCC(Cc3ccc(NC4CCCC4)nn3)C2)n1 (centres undefined),81.53%
22,O=C(NCCc1cccs1)[C@]12COC[C@H]1CN(Cc1ccncc1)C2.O=C(O)C(F)(F)F.O=C(O)C(F)(F)F,-23.54%
23,CC(C)(NC(=O)Cc1ccccc1F)C(=O)O,90.43%
24,Cc1cc(C(C)C(=O)N2CCCN(Cc3cscn3)CC2)c(C)o1 (centres undefined),-21.53%
25,CNC(=O)COc1c(F)cc(Br)cc1C(C)=O,112.4%

row,SMILES,Percent Effect
1,COCC(=O)N1CCN(S(=O)(=O)c2cccs2)[C@H]2CS(=O)(=O)C[C@H]21,101.1%
2,COc1cnc(N2CCC(Oc3ccccc3OC)(C(=O)O)CC2)nc1,-8.18%
3,COc1ccc(CN(C)Cc2nc3c(cnn3C)c(=O)[nH]2)cc1OC,10.06%
4,Cc1nnc(C(C)N2CCc3[nH]c4ccc(Cl)cc4c3C2)o1 (centres undefined),96.73%
5,O=C(c1cscn1)N1CC[C@H]2[C@@H]1CCC(=O)N2c1ccccc1,5.214%
6,CCc1nccn1CCC(=O)N1CC(=O)N(c2ccccc2C)CC1C (centres undefined),-5.04%
7,CN(C)c1ccc2c(c1)CN(C(=O)c1ccnnc1)C2c1cnco1 (centres undefined),-12.4%
8,CCC(=O)N1CCN(C(=O)c2ccc(COC)o2)[C@H]2CS(=O)(=O)C[C@H]21,2.835%
9,Cc1nn(C)c2cnn(C(C)C(=O)NCc3cccnc3)c12 (centres undefined),10.06%
10,Cc1nccc(NCc2cc3n(n2)CCCN(C(=O)C2CCC2)C3)n1,100.1%
11,Cn1c(C(=O)NC2CCCC2)nc2c1CCN(Cc1ccccc1)C2,4.267%
12,CC(C)n1cc(CN2CCCN(C(=O)CN3CCCC3=O)CC2)cn1,122.9%
13,Cn1cnc2c1C(COCC1CCOCC1)CN(c1ncccn1)C2.O=C(O)C(F)(F)F.O=C(O)C(F)(F)F (centres undefined),-12.76%
14,c1ccc2oc(NC3CCCN(Cc4noc(C5CC5)n4)C3)nc2c1 (centres undefined),2.188%
15,CCc1nc(C2CCCN(C(=O)c3ccc(F)cc3)C2)no1 (centres undefined),103.7%
16,CC(C)N1CCCC2(CCN(C(=O)CCCn3cncn3)C2)C1=O (centres undefined),0.7052%
17,Cc1ccc(N2N=C(C(N)=O)S(=O)(=O)c3cccnc32)cc1,70.93%
18,CCc1nc(C)c(C(=O)N2CCNCC2C(=O)NCc2ccncc2)o1 (centres undefined),-5.393%
19,CNS(=O)(=O)c1cccc(C(C)NCc2ccc(F)c(F)c2)c1 (centres undefined),18.96%
20,O=C(O)C(F)(F)F.c1cc(CN2CCO[C@H]3[C@H](OCC4CCOCC4)CC[C@@H]32)co1,111.9%
21,CC(NC(=O)CCNC(=O)c1ccoc1)c1ccccc1 (centres undefined),-1.423%
22,CN(CCc1cn[nH]c1)Cc1nc(Cc2cccc(F)c2)no1,-20.63%
23,OCC1(Cc2ccc(Cl)cc2)CCN(Cc2ccccc2O)CC1,-3.576%
24,O=C(Cc1cccc(O)c1)NCCNc1nccc(C(F)(F)F)n1,-3.193%
25,CCc1n[nH]c(C2CN(CCCOc3cccc(C)c3)CCO2)n1 (centres undefined),13.14%

row,SMILES,Percent Effect
1,CC(C)(C)c1noc(CCC(=O)N2CCNC(=O)C2)n1,-18.81%
2,Cc1nc(O)c2nnn(C[C@H]3CCCN3C(=O)c3cccs3)c2n1,86.95%
3,Cn1nc(CN2CCOCC2)c2c1CN(Cc1ccsc1)C2.O=C(O)C(F)(F)F.O=C(O)C(F)(F)F,1.369%
4,CCN1CC2(CCC1=O)CCN(c1ccc(C(C)=O)cn1)CC2,0.06704%
5,CC(C)c1ocnc1C(=O)Nc1cccc(Cn2ccccc2=O)c1,74.78%
6,CN1CCN(Cc2cn3c(n2)CN(Cc2ccc(F)cc2)CC3)CC1.O=C(O)C(F)(F)F.O=C(O)C(F)(F)F.O=C(O)C(F)(F)F,107.8%
7,COc1ccc(C2(C(=O)N3CC[C@@]4(O)CCNC[C@H]4C3)CCCC2)cc1,-11.98%
8,CCc1ccc2nc(C)cc(C(=O)NC3CCCCNC3=O)c2c1 (centres undefined),-55.41%
9,Cc1nc(-c2ccc(Cl)s2)sc1C(=O)N(C)CC(N)=O,2.802%
10,COC(=O)C1CN(CC(=O)Nc2cccc(OC)c2)c2ccccc21 (centres undefined),10.48%
11,Cc1ccoc1C(=O)N1CCCc2c(c(=O)n(C)n2C)C1,-8.814%
12,CC(C)C[C@@H]1N[C@H](C(=O)NCC2CC2)Cc2c[nH]c3cccc1c23,1.644%
13,Cc1nnc(-c2cccc(C#N)c2)n1C1CCCN(C(C)C)C1=O (centres undefined),109.2%
14,NC(=O)CN1CCC(c2cccc(Oc3ccccc3)n2)CC1,173%
15,C[C@H]1CN2C[C@H](O)CC2CN1Cc1ccc2nccnc2c1.Cl (some centres undefined),75.9%
16,CCOCCC(=O)NC(Cc1ccc(C)cc1)c1ccccn1 (centres undefined),30.55%
17,O=C(NCC1(O)CCc2ccccc2C1)c1cccs1 (centres undefined),-6.747%
18,CCOc1cccc(C2CC(=O)NCc3nc(N4CCCC4)sc32)c1 (centres undefined),-6.785%
19,CCc1nnsc1C(=O)N1CCOC(c2nc(C)n[nH]2)C1 (centres undefined),12.72%
20,COc1cc(C(=O)NC(C)(C)CN2CCN(C)CC2)c2ccccc2n1,96.51%
21,CC(C)c1n[nH]c(C(=O)NC(C)c2ccncc2)c1Br (centres undefined),112.2%
22,Cc1cccc(CN2C[C@@H](CN3CCCN(C)CC3)C[C@H](CO)C2)n1,-14.48%
23,O=C(NC1CCC1)C1CCC2(CN(C(=O)c3ccno3)C2)O1 (centres undefined),2.059%
24,CC(NC(=O)N1CCc2sccc2C1)c1nncn1C (centres undefined),8.221%

# Reference: ChEMBL document CHEMBL3988442, “University of Dundee, Small-Polar-MMV Screening Library” (2021)
